Reference: PubChem BioAssay AID1745848 (National Center for Advancing Translational Sciences (NCATS), 2022)
Among all 2,100 compounds or so, about 940 (45%) were called active. Not shown: some 48% with an inconclusive outcome. Calls follow the shape of the dose curve; as a rule, active = well fitted inhibition curve with a large enough effect; inconclusive = small, poorly fitted or top-dose-only effect; inactive = no such curve, though single readings can be large or run the other way. The set was probably picked from earlier hits. The list shows a part of the results.

Test: Confirmatory qHTS for Inhibitors of ATXN expression; also: nearly all actives have a fitted effect of over 65% in size
Conditions: ATXN2-luciferase reporter cells, luminescence, 24 h; series mostly up to 11.5 µM
Procedure, shortened: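 Cells carrying ATXN2-luciferase reporter exposed 24 h at 37 C to compound. Viability then read by CellTiter-Fluor (25 uM GF-AFC, 30 min), followed by SteadyGlo luminescence; medium-only wells set 100% inhibition.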
Potency is read from the fitted curve at half-maximal effect.

SMILES	Potency
COc1ccc(NC(=O)c2cc(-c3cc(Cl)ccc3OC)n[nH]2)cc1OC	0.631 µM (active)
COc1ccc(OC)c(NC(=O)COC(=O)c2c3c(nc4ccccc24)CCCC3)c1	3.16 µM (active)
Cc1nc(SCC(=O)Nc2ccc(S(=O)(=O)N3CCOCC3)cc2)c2c(C)c(C)sc2n1	3.98 µM (active)
O=C(O)COc1ccc2oc3ccccc3c2c1	inactive
Cc1ccc(NC(=O)CSc2n[nH]c(-c3ccccn3)n2)cc1	2.82 µM (active)
O=C(N/N=C/c1ccccc1O)c1cccc(C(F)(F)F)c1	0.631 µM (active)
Oc1ccc(CN2CCC(Cc3ccccc3)CC2)c2cccnc12	0.891 µM (active)
CCOc1ccccc1N1CCN(c2ncnc3scc(-c4ccc(OC)cc4)c23)CC1	28.2 µM (active)
CC[n+]1c(C=C2C=C(C)OC(C)=C2)sc2ccccc21	6.31 µM (active)
Cc1ccc(C(NC(=O)C2CCN(Cc3ccc(Cl)c(Cl)c3)CC2)c2ccccn2)cc1 (stereo not given)	28.2 µM (active)
COc1ccc(CC(=O)N/N=C(\C)c2ccccn2)cc1	11.2 µM (active)
Oc1c(CN2CCN(c3ccccc3)CC2)cc(Br)c2cccnc12	1.26 µM (active)
O=c1c2ccccc2sc2nc(CCl)nn12	3.16 µM (active)
CC(=O)N1c2ccc(S(=O)(=O)N3CCC(C(=O)Nc4cccc(C(F)(F)F)c4)CC3)cc2CC1C (stereo not given)	14.1 µM (active)
C/C(=N\Nc1cc(N2CCOCC2)nc(C)n1)c1cccc([N+](=O)[O-])c1	inactive
O=C(N/N=C/c1cc([N+](=O)[O-])ccc1O)c1cc(-c2ccccc2)nc2ccccc12	3.16 µM (active)
Cc1cc(C(=O)CN2C(=O)c3ccccc3S2(=O)=O)c(C)n1C(C)C	1.58 µM (active)
O=C(O)CCn1cc(/C=C/C(=O)c2ccc(Cl)cc2)c(-c2ccc(Br)cc2)n1	25.1 µM (active)
CCCC/C(C)=N/NC(=O)c1cn(-c2ccccc2)nc1-c1ccccc1	inactive
CCC(=O)NC(=S)NNC(=O)c1ccc(OC)cc1	15.8 µM (active)

SMILES	Potency
COc1cccc(/C=N/NC(=O)c2ccc(=O)n(C)c2)c1O	15.8 µM (active)
Oc1c(C(Nc2cccc(C(F)(F)F)c2)c2cccnc2)ccc2cccnc12 (stereo not given)	28.2 µM (active)
Cc1cc(SCC(=O)N/N=C/c2ccc(O)cc2O)c(C)cc1Br	5.62 µM (active)
Cc1cc2sc3ccc(C#CC4(O)CCCCC4)cc3c(=O)c2cc1C	inactive
COc1ccc(CC(N)c2csc(Nc3ccc(C(=O)c4ccccc4)cc3)n2)cc1 (stereo not given)	inactive
Cc1cc(C(=O)N/N=C/c2cc(Br)ccc2OC(=O)c2ccccc2)n[nH]1	2.51 µM (active)
CCN(CC)c1nc(-c2ccccn2)nc(-c2ccccc2)c1C#N	7.08 µM (active)
COc1cccc(NC(=S)/C(=C(\[O-])c2cc(C)n(-c3ccccc3F)c2C)[n+]2ccc(N(C)C)cc2)c1	15.8 µM (active)
COc1cc(Br)cc(/C=N/NC(=O)Cc2ccc(C(F)(F)F)cc2[N+](=O)[O-])c1O	10 µM (active)
O=C(CN1C(=O)c2ccccc2S1(=O)=O)c1ccc(O)c(O)c1	inactive
CCc1cc(C)cc(OCCNC(=O)c2cncc(Br)c2)c1	25.1 µM (active)
OC(c1ccc(Cl)cc1)c1ncc(-c2cccc(C(F)(F)F)c2)[nH]1 (stereo not given)	inactive
CC(=O)Nc1ccc(Nc2c3ccccc3nc3ccccc23)cc1	3.55 µM (active)
Cc1[nH]c2ccccc2c1C1=NNC(=Nc2ccc(F)cc2)SC1	31.6 µM (active)
Oc1ccc(N2CCN(c3ccnc4cc(Cl)ccc34)CC2)cc1	15.8 µM (active)
Cc1cc2c(c(/C=C/C(=O)c3ccccc3)c1)OC1(C=C2)Oc2ccccc2C(=O)N1C (stereo not given)	25.1 µM (active)
O=C(NN=Cc1c(O)ccc2ccccc12)c1ccc2c(c1)OCO2	2 µM (active)
Cc1[nH]n(-c2ccccc2)c(=O)c1C=Nc1cccc2cccnc12	1.78 µM (active)
Oc1ccc(C2CNCc3sccc32)cc1O (stereo not given)	inactive
CCCCOc1ccc(C(=O)NNC(=S)NC(=O)CC)cc1	2.82 µM (active)

SMILES	Potency
CC(=O)NC(c1ccco1)c1ccc2cccnc2c1O (stereo not given)	1.41 µM (active)
Cc1ccc(Nc2c(-c3ccccn3)nc3cccc(C)n23)cc1	3.16 µM (active)
COc1ccc(/C(N)=N/OC(=O)N2CCOCC2)cc1	inactive
C/C(=N\NC(=O)Cc1ccc(Cl)cc1)c1ccccc1O	14.1 µM (active)
Cc1nc2ccc(NC(=O)c3cccc(S(=O)(=O)N(C)c4ccccc4)c3)cc2s1	3.98 µM (active)
Cc1onc(-c2ccccc2)c1C(=O)Nc1ccc(S(=O)(=O)NC(C)(C)C)cc1	inactive
Cc1cccc(NC(=O)CCC(=O)N/N=C/c2ccc(O)cc2O)c1	3.16 µM (active)
COc1cc(C(=O)OC(C)C(=O)N2CCc3ccccc3C2)ccc1OCC(=O)N1CCOCC1 (stereo not given)	inactive
CCOc1ccc(Nc2c3ccccc3nc3ccccc23)cc1	12.6 µM (active)
COc1cccc(CNc2nc3cc(-c4ccc(C(=O)N5CCN(C)CC5)cc4)sc3c(=O)n2C)c1	28.2 µM (active)
Cc1csc2ncnc(NC3CCN(Cc4ccccc4)CC3)c12	0.794 µM (active)
COC(=O)c1ccc(/C=C2/SC(=S)N(CCCC(=O)Nc3ccccn3)C2=O)cc1	14.1 µM (active)
COc1ccc(C(=O)Cn2c(C(=O)/C=C/c3ccccc3)nc3ccccc32)cc1	2.82 µM (active)
CC(=O)c1cccc(NC(=O)C2Cc3c(-c4cccc(C(C)=O)c4)ccnc3O2)c1 (stereo not given)	inactive
CCn1c2ccccc2c2cc(NC(=O)COC(=O)C3CCC(=O)N3)ccc21 (stereo not given)	11.2 µM (active)
C/C(=N\N=C(N)N)c1ccc(Cl)cc1Cl	15.8 µM (active)
COc1ccccc1-c1cc2nc(-c3ccccc3)cc(N3CCN(C(=O)c4ccoc4)CC3)n2n1	12.6 µM (active)
COc1ccc(C(=O)c2sc(Nc3ccccc3)nc2N)cc1OC	28.2 µM (active)
O=C(Nc1nnc(-c2ccc(F)cc2)o1)c1cc(Cl)sc1Cl	15.8 µM (active)
CCCCC(=O)NC(c1ccccc1)c1ccc2cccnc2c1O (stereo not given)	2.82 µM (active)
